Assay [1] in a line: small molecules captured by biotinylated probe aFSTL3 – biochemical, small-molecule microarray, fluorescence 635/667, stem cell growth factor project, primary screen (AID 1064).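 Further: measures binding of the biotinylated anti-FSTL3 antibody to printed compounds.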 Particulars: higher = more signal.
A short description of assay [2]: binders from COS7 lysate, DM2A8 probe, primary screen, torsin A project, cell lysate, small-molecule microarray, fluorescence 635/667 (AID 1065). The conditions noted are these: higher = more signal, COS7 lysate expressing mutant human TOR1A.
Assay [3] can be described thus: small molecules captured by biotinylated probe aFGF2 – biochemical, small-molecule microarray, fluorescence 635/667, stem cell growth factor project, primary screen (AID 1067).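 Further: measures binding of biotinylated aFGF2 protein to printed compounds on slides; z-score merges feature fluorescence and signal-to-noise across triplicate slides.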 The conditions noted are these: higher = more signal.
Assay [4] is described as follows: small molecules captured by biotinylated probe aFGF10 – biochemical, small-molecule microarray, fluorescence 635/667, stem cell growth factor project, primary screen (AID 1071).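 Further: score merges 667 nm spot intensity and signal to noise from triplicate slides.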 Particulars: higher = more signal.
Assay [5] has as its target Neurogenic locus notch homolog protein 2 (Homo sapiens) (UniProt Q04721). Briefly: small molecules binding Notch2 protein – biochemical, small-molecule microarray, 635 nm fluorescence, stem cell growth factors, primary screen (AID 1073). Particulars: higher = more signal.
Assay [6] has as its target Pro-neuregulin-1, membrane-bound isoform (Homo sapiens) (UniProt Q02297). As to the kind of experiment: small molecules binding neuregulin-1 protein – biochemical, small-molecule microarray, fluorescence 635/667, psychiatric disease protein project, primary screen (AID 1075).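 Further: score combines 667 nm spot fluorescence with signal to noise.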 The conditions noted are these: NRG1 binding, 635 nm fluorescence, higher = more signal.
The subject of assay [7] is Neuregulin-1 EGF-like domain. As to the kind of experiment: small molecules binding NRG1 EGF domain – biochemical, small-molecule microarray, 635 nm fluorescence, primary screen (AID 1081).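 Further: binding of the protein to compounds printed on small-molecule microarray slides.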 Particulars: higher = more signal.
Assay [8] in a line: FRG1 expression reporter modulators in myotubes – cell-based, C2C12 myotubes, firefly/Renilla luciferase, luminescence, FRG1 inhibition for FSHD, primary screen (AID 1084). The conditions noted are these: FRG1 promoter luciferase, higher = more signal, called active from +8 up or from −8 down.
The nature of assay [9]: small molecules captured by biotinylated probe aFST – biochemical, small-molecule microarray, fluorescence 635/667, stem cell growth factor project, primary screen (AID 1086).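 Further: score merges 667 nm fluorescence with signal-to-noise of each printed compound spot.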 Particulars: higher = more signal.
Assay [10] is described as follows: binders of probe aHhip on microarray, primary screen, stem cell growth factor project, biochemical, small-molecule microarray, fluorescence 635/667 (AID 1087).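 Further: score merges spot fluorescence at 667nm with spot signal to noise ratio.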 The conditions noted are these: higher = more signal.
Assay [11] has as its system PRMT1 (protein arginine N-methyltransferase 1). Briefly: small molecules binding arginine methyltransferase PRMT1 – biochemical, small-molecule microarray, 635 nm fluorescence, primary screen (AID 1088).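 Further: binding of Prmt1 protein to compounds spotted on small-molecule microarray slides.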 The conditions noted are these: higher = more signal.
Assay [12] can be described thus: growth effects on S. cerevisiae YJM789 – YJM789 clinical isolate, OD600, 24 h, basal, primary screen (AID 1089).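 Further: growth of clinical yeast isolate S. cerevisiae YJM 789 seeded 1000 cells per well; test concentration not given here.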 The conditions noted are these: higher = more signal, called active from +8 up or from −8 down.
Assay [13] is described as follows: S. pombe growth modifiers, basal conditions – strain 972, OD600, 24 h, no modulator, primary screen (AID 1090).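 Further: basal condition with compound alone and no growth modifier present; test concentration not given here.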 The conditions noted are these: S. pombe 972 growth, higher = more signal, called active from +8 up or from −8 down.
Assay [14] in a line: budding yeast growth modifiers under rapamycin – strain BY4716, OD600, 96 h, primary screen (AID 1091). Further: test concentration not given here. The conditions noted are these: S. cerevisiae BY4716 + rapamycin, higher = more signal, called active from +8 up or from −8 down.
For assay [15], the target named is Torsin-1A-interacting protein 2 (Homo sapiens) (UniProt Q8NFQ8). Briefly: small molecules binding lysate-expressed LULL1 – cell lysate, human LULL1 lysate, 635/667 nm fluorescence, primary screen (AID 1092).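 Further: probe is lysate of COS7 cells overexpressing human LULL1; score merges per-feature 667 nm fluorescence with signal-to-noise.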 The conditions noted are these: small-molecule microarray, hLULL1 lysate binding, 635 nm fluorescence; higher = more signal.
Assay [16] in a line: optical density change of DRC41 E. coli – strain DRC41, OD650, 24 h, E. coli filamentation project, primary screen (AID 1093).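 Further: MC1000 strain lacking acrAB efflux and sulA so SOS filamentation is blocked; test concentration not given here.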 Particulars: E. coli DRC41 growth, higher = more signal, called active from +8 up or from −8 down.
A short description of assay [17]: probe aLefty2 binding to arrayed compounds – biochemical, biotinylated probe, 635/667 nm fluorescence, primary screen (AID 1094).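 Further: score merges spot fluorescence near 667 nm with spot signal-to-noise ratio.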 The conditions noted are these: small-molecule microarray, higher = more signal.
In assay [18] the test system is Noggin (protein binding on small-molecule microarray). As to the kind of experiment: small molecules binding Noggin protein – biochemical, 635/667 nm fluorescence, primary screen (AID 1095).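 Further: score merges 667 nm feature fluorescence with signal to noise over triplicate slides.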 Particulars: 635 nm fluorescence, higher = more signal.
In assay [19] the target is Neurogenic locus notch homolog protein 3 (Homo sapiens) (UniProt Q9UM47). Briefly: small molecules binding NOTCH3 protein – biochemical, 635/667 nm fluorescence, primary screen (AID 1096). Particulars: small-molecule microarray, 635 nm fluorescence, higher = more signal.
Assay [20] can be described thus: probe aEGFR binding to arrayed compounds – biochemical, biotinylated probe, 635/667 nm fluorescence, primary screen (AID 1097).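 Further: probe is a biotinylated anti-EGFR antibody binding compounds printed on slides; score combines fluorescence near 667 nm and signal to noise of each spot.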 Particulars: small-molecule microarray, higher = more signal.

Values joined by “and” are separate entries in the source; they are usually repeats but may differ in a detail not shown here. Equal values may be shown once. Active and inactive are the calls of the source.

Chain of Torsin-1A-interacting protein 2 (Homo sapiens) (Q8NFQ8 whole entry, looked up): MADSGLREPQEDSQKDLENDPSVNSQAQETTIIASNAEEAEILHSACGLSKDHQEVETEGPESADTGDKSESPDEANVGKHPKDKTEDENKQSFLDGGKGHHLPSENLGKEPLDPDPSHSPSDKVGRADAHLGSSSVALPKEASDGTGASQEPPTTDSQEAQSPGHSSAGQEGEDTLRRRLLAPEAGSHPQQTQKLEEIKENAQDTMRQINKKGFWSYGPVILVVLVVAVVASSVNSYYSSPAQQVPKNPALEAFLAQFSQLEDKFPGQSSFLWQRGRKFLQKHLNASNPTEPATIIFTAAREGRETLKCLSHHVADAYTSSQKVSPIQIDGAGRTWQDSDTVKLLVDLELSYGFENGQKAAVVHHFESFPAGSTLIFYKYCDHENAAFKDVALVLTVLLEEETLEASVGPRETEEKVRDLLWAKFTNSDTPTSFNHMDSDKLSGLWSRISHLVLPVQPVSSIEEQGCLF
Chain of Neurogenic locus notch homolog protein 2 (Homo sapiens) (Q04721 whole entry, looked up, canonical isoform): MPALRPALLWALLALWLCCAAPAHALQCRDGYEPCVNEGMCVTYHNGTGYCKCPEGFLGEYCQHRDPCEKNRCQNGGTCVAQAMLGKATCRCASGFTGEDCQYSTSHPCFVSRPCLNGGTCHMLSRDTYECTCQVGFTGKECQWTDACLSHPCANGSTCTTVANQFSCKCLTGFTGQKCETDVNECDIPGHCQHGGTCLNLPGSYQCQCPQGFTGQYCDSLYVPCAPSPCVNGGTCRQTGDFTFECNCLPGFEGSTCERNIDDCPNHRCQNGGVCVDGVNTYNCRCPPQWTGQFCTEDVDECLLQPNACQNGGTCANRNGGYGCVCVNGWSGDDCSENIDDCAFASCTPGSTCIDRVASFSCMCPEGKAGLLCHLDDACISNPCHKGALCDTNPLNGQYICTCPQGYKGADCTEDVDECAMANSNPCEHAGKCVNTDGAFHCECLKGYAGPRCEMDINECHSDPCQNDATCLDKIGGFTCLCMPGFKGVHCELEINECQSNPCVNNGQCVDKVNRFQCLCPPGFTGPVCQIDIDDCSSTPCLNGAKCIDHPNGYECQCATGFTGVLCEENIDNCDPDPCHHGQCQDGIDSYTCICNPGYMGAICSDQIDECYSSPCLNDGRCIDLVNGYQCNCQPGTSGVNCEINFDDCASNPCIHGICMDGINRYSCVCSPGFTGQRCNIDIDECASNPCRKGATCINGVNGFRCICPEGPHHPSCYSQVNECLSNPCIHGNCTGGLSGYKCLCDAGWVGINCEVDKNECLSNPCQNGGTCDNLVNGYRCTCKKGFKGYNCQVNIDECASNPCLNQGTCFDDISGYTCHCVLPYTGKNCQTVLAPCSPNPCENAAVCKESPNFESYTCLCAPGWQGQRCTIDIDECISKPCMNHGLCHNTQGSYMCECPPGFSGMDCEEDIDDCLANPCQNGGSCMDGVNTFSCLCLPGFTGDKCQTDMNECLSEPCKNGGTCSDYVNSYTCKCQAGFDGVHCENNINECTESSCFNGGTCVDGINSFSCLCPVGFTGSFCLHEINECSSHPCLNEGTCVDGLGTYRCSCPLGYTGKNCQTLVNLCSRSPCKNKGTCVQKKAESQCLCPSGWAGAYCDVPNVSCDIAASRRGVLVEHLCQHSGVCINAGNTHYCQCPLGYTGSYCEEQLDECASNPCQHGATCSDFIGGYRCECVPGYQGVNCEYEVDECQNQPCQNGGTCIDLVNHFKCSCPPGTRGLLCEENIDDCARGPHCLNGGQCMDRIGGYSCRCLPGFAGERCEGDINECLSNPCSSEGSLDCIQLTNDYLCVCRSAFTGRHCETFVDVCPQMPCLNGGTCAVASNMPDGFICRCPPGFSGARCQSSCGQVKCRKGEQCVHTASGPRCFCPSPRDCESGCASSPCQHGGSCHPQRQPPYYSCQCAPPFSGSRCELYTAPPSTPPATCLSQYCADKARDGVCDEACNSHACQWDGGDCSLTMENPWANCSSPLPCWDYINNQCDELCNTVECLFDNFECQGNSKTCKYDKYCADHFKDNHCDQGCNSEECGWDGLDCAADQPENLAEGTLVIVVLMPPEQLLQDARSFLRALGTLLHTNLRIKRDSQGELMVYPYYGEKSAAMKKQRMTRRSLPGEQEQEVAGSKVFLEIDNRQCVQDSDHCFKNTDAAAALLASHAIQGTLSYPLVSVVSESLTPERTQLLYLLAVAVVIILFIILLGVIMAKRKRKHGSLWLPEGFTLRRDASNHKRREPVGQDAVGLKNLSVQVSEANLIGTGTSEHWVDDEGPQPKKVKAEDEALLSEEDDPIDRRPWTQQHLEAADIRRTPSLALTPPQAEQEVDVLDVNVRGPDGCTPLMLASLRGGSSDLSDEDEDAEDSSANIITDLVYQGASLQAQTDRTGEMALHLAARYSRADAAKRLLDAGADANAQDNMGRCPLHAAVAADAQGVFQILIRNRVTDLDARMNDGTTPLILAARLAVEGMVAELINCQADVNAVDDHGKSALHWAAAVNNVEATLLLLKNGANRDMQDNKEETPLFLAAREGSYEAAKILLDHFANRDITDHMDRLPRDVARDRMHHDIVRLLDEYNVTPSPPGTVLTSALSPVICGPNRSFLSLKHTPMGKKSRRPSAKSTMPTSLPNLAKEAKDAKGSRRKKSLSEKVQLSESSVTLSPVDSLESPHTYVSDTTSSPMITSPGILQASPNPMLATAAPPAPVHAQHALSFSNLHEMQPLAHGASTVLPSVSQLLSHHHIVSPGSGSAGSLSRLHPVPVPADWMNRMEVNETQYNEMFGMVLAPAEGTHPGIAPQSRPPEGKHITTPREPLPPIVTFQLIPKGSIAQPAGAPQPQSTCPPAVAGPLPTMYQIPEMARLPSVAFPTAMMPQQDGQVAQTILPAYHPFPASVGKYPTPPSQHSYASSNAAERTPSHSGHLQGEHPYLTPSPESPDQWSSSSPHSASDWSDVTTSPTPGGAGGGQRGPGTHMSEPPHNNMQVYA
Chain of Pro-neuregulin-1, membrane-bound isoform (Homo sapiens) (Q02297 whole entry, looked up, the tested form may be a part, canonical isoform): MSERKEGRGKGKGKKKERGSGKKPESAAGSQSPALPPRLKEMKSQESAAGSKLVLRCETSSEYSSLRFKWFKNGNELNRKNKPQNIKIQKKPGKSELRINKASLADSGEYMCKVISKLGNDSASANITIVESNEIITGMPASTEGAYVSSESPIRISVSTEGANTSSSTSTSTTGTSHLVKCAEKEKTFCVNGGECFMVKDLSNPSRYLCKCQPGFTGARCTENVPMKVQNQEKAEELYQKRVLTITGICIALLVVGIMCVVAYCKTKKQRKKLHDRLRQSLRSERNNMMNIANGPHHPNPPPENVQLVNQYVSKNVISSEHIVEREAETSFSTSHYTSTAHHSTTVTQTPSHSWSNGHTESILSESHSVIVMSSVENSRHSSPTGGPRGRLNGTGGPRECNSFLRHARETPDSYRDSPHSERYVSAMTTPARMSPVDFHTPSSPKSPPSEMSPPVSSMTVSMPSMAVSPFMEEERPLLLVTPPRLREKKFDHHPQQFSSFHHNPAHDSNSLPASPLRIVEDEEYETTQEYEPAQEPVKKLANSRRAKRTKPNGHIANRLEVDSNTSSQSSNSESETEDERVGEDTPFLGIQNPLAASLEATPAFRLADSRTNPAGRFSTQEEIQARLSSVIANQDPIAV

Take `C[N+](C)(C)CCCCCCNC(=O)[C@@H]1C[C@@H]2C(=O)N[C@@H](CCCC[N+](C)(C)C)C(=O)N2[C@@H]1c1ccc(O)cc1`: the composite z-score in assay [1] was 0.245 and -0.175; in assay [2], 0.0279 and -0.0321; in [3] it was -0.12 and -0.181; in assay [4] it was 0.0015 and -0.155; in assay [5], -0.423 and -0.213; in assay [6], 0.142 and 1.11. For the same compound, the composite z-score is 1.35 and 1.36 in [7]; -0.12 and -0.0447 in [9]; -0.206 and -0.266 in assay [10]; 1 and 1.3 in assay [11]; 0.611 and 2.02 in assay [15]; -0.0356 and -0.117 in [17]. Besides, the composite z-score in assay [18] was 1.21 and 1.28; in assay [19], 0.643 and 0.994; in assay [20], -0.122 and -0.128. For the same compound, the z-score in [8] is 0.403 (inactive) and 2.73 (inactive); in assay [12], 0.272 (inactive) and 0.534 (inactive); in assay [13], 0.352 (inactive) and 0.356 (inactive); in assay [14], 0.02 (inactive) and 0.327 (inactive); in [16] it was 0.392 (inactive) and -0.176 (inactive).

Take `C=C[C@@H](C)[C@@H](O)c1ccc(OCCO)cc1`: the composite z-score in assay [1] is 1.01 and 0.0727; in assay [2], -1.44 and -0.971; in [3], -0.232 and -0.273; in [4], -1.47 and -1.27; in assay [5], -1.86 and -1.3; in assay [6], -0.408 and -0.496. In addition, the composite z-score is -0.477 and -0.674 in assay [7]; -1.9 and -0.848 in [9]; -0.242 and -0.644 in [10]; -0.851 and 0.0376 in [11]; -1.11 and -0.508 in assay [15]; 0.0893 and 0.2 in [17]. Further, the composite z-score in assay [18] is -1.72 and -1.7; in [19] it was -0.574 and -0.377; in assay [20], -0.397 and -0.374. Moreover, the z-score in [8] is 4.33 (inactive) and 1.84 (inactive); in assay [12], 0.0436 (inactive) and -2.75 (inactive); in assay [13], 0.162 (inactive) and -0.815 (inactive); in [14], -0.607 (inactive) and 0.262 (inactive); in [16], -0.0921 (inactive) and 1.12 (inactive).

Take `CC(CO)N1C(=O)[C@@H]2C3C(=O)OCCC=C[C@H]3OC23C=CCN(C(C)(C)C)C(=O)[C@@H]13` (stereo not given in full): the composite z-score in assay [1] was 0.589 and 0.169; in assay [2] it was -0.848 and -0.0168; in [3] it was -0.158 and -0.0296; in assay [4], -0.884 and 0.546; in [5] it was -1.01 and 0.13; in [6], -0.551 and 0.91. The composite z-score in [7] was 0.369 and 1.41; in assay [9] it was -0.547 and -0.0366; in assay [10] it was -0.134 and 0.0749; in assay [11], -0.577 and 0.254; in assay [15], -0.326 and 2.17; in [17] it was -0.176 and 0.0028. The composite z-score in assay [18] was -0.808 and 0.16; in assay [19], -0.431 and 0.289; in assay [20], -0.295 and -0.117. Besides, the z-score was 0.714 (inactive) and 0.355 (inactive) in assay [8]; 0.581 (inactive) and -1.45 (inactive) in [12]; 0.605 (inactive) and -0.779 (inactive) in assay [13]; 0.819 (inactive) and -0.544 (inactive) in assay [14]; -0.586 (inactive) and -0.513 (inactive) in assay [16].

With `COc1ccc(O[C@H]2C=C[C@@H](c3ccccc3)O[C@@H]2COC(=O)CCC(C)=NO[C@H](C)c2cn([C@H](CO)Cc3ccccc3)nn2)cc1`, the composite z-score was -0.647 and -0.694 in [1]; 0.535 and 0.365 in assay [2]; -0.0682 and -0.171 in assay [3]; 0.241 and 0.038 in assay [4]; 0.203 and 0.35 in assay [5]; 0.338 and 0.692 in [6]. Also, the composite z-score in assay [7] is -0.0177 and 0.384; in [9], 0.0869 and -0.364; in [10], -0.0196 and 0.201; in assay [11] it was 0.88 and 0.299; in assay [15] it was 0.026 and 0.303; in assay [17], -0.353 and -0.312. Moreover, the composite z-score in assay [18] is 0.393 and 0.795; in [19], 0.155 and 0.167; in assay [20] it was 0.257 and -0.336. Moreover, the z-score was 1.61 (inactive) and 1.46 (inactive) in assay [8]; 0.479 (inactive) and 0.555 (inactive) in assay [12]; 0.52 (inactive) and 0.0557 (inactive) in assay [13]; 0.616 (inactive) and 1.32 (inactive) in [14]; 0.204 (inactive) and 0.524 (inactive) in [16].

Turning to `C=CCN(CCCCC)C(=O)C1N(CCCCCCO)C(=O)C2C(C(=O)O)C3C=CC21O3` (stereo not given), the composite z-score in assay [1] is 1.25 and 0.679; in [2], -0.833 and -1.2; in assay [3] it was -0.2 and -0.248; in assay [4], -1.43 and -1.82; in [5], -2.1 and -1.82; in assay [6], -0.54 and 0.234. The composite z-score is 1.07 and 1.32 in assay [7]; -0.855 and -1.02 in assay [9]; -0.331 and -0.287 in [10]; 0.19 and -0.725 in assay [11]; 0.565 and 1.97 in [15]; -0.126 and -0.0198 in assay [17]. Further, the composite z-score is -2.33 and -1.76 in [18]; -0.968 and -0.32 in assay [19]; -0.322 and -0.32 in assay [20]. Further, the z-score is -0.0502 (inactive) and -0.095 (inactive) in assay [8]; -0.657 (inactive) and -0.677 (inactive) in assay [12]; -0.849 (inactive) and -0.744 (inactive) in assay [13]; -0.44 (inactive) and -0.767 (inactive) in [14]; -0.617 (inactive) and -0.541 (inactive) in [16].

These data come from PubChem BioAssay.
